The full ranking holds about 33,000 sequences; the median of “E-score (-0.5 to 0.5)” is about -0.016, and the highest 2% start at about 0.3. For the sample, the highest values were picked, then their nearest neighbours and some sequences at random.
target: T1, Yer184c (UniProt P39961); assay: PBM E-score (8-mer binding enrichment) (E-score (-0.5 to 0.5)); higher = stronger / more preferred TF binding; conditions: protein concentration: 100 nM; construct: GST-full length
T1 sequence: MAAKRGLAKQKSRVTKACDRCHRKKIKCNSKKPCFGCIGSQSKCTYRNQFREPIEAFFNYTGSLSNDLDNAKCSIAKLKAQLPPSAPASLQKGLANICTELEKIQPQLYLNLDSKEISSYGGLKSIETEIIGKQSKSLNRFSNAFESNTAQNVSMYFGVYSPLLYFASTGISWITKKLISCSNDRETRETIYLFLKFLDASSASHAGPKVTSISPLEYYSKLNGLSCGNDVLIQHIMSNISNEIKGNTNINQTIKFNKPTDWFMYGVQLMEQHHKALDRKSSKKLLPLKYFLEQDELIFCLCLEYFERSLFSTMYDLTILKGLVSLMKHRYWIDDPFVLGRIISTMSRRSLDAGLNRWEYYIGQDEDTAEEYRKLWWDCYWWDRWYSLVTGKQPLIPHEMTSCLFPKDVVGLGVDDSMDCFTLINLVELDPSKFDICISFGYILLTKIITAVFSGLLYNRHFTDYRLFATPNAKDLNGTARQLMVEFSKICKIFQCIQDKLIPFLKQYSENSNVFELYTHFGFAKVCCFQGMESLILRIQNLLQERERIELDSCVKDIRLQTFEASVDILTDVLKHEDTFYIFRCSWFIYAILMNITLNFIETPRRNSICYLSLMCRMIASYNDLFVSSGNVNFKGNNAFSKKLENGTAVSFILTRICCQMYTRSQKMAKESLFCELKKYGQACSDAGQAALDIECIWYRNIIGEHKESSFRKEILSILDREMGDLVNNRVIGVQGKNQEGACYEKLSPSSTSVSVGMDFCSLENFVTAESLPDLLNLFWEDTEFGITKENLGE
Protocol: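 Universal 'all 10-mer' protein binding microarrays (Agilent AMADID 015681) probed with GST-tagged S. cerevisiae TFs (full-length or DBD) made by in vitro transcription/translation (PURExpress), about 100-200 nM. Bound TF was detected with fluorescent anti-GST. Each ungapped 8-mer (which stands for itself and its reverse complement) is scored by the PBM enrichment score (E-score), a modified Wilcoxon-Mann-Whitney statistic from -0.5 to +0.5, computed with the Universal PBM Analysis Suite. Scale: above 0.35 generally sequence-specific binding.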

Sequence	PBM E-score
TCGGTAAA	0.296
CTCACAAG	-0.177
GCTAGGAA	0.0829
ATTGTTCC	0.267
AATAATAA	0.285
GTCCGAAC	0.23
CTTCTTGA	-0.0452
CCGCCGCG	0.172
AAATCAAA	0.13
GAGTTAGC	-0.0328
ACGGCACG	0.194
AATAATTA	0.299
AAATATAC	0.0721
AGTTCCGG	0.374
CCGACTTA	0.304
ACACGGAA	0.295
AAGCCGGC	0.374
GCGGGAAA	0.223
AGCCGGAA	0.423
CTTCCTGC	-0.314
CCTTGCTC	-0.141
ACAATTGT	0.097
TCAGATCA	-0.00186
AAAAACAG	0.115
GATTTCGC	0.312
ACCTACAC	-0.309

Sequence	PBM E-score
GGGATATA	0.0967
ATACTCCA	-0.081
ACGAATGA	0.189
AAATCGAT	0.0714
CCGCGCGA	0.183
GTGCCGAA	0.387
GCCCGAAA	0.171
TAAAATTA	0.341
AGCTCCGC	0.127
CCGGTAAG	0.369
GGACGGAA	0.0833
AAATTCCA	0.216
ATTAAAAA	0.323
GAATAGGA	0.0511
CCGATTCG	0.358
AGGCATAT	0.0107
CTTACTGC	-0.0955
CCGAACTC	0.246
GCAATAGA	-0.0314
CCGTCAAA	0.0576
CAAAAGGG	-0.101
GCGATCAC	-0.19
CAGTCCCA	-0.171
AATTATCA	0.221
ATTTCCGG	0.445
AAGGGCGA	-0.211

Sequence	PBM E-score
GCTCTTCC	0.0925
ACCGAGGC	-0.0788
GACCGAAC	0.33
GAGCCGTA	0.307
CCTAAAAA	0.105
AAGCGCCT	-0.14
GTAGGTTA	-0.00416
CAGCTCCG	0.222
AATTTTAC	0.176
ATACGCTA	0.0126
CGGCGCAA	0.178
AGGTAAAG	0.106
AGAGCCGA	0.26
AAAGTGCA	-0.0658
ATCCGACG	0.155
CCGAGCCG	0.352
CCGCGGCC	0.374
TGGCATAA	0.139
GACGGCCC	-0.168
GGGATAAA	0.195
CCCGAGAC	0.0787
CACTCCGG	0.306
CACACTGC	-0.155
TGGGATAA	-0.0513
ACAAGTAG	-0.201
CTCCGGAA	0.402

Sequence	PBM E-score
AGTCCGGG	0.212
CGGATCCA	0.263
CGCCCAAA	0.0692
AGCCGGCA	0.404
ACCAAAGC	0.0124
CGGGCTAC	0.00991
CCCACGAC	-0.199
ATTTCGGC	0.373
ACATCTCG	0.00537
CGGTAAAA	0.305
ACTCCGGG	0.265
AACGTAAG	-0.122
GGGTTAGA	-0.134
AAAAATGT	0.0248
CTCAACAG	-0.0543
GAAAACCA	-0.0101
CGGAACAA	0.39
TAGCTCCA	-0.0638
AAATTGCC	0.168
CGTATAAA	0.311
GAATACGA	0.118
GGCCCGGA	0.301
CAGTCGCG	-0.189
CCGCTGCG	-0.122
AGTGGCCC	-0.153
GCCGGACC	0.214

Sequence	PBM E-score
AATGGTTA	-0.0173
CGTATTGC	0.0559
ACCGAGAC	0.0458
AAGATCCG	0.091
CCAGCCGA	0.205
GACACCTA	-0.129
CGTCCCCA	-0.276
GATCCGAA	0.375
ACTCTCGC	-0.169
ATTTATCC	0.314
AAACGGAT	0.313
AGGCCGAG	0.143
ACTCGGGA	0.199
CACTAGTA	-0.0824
GGACCCAC	-0.182
GCCCTTCA	-0.0881
TGCGGAAA	0.184
CCGTGCCA	-0.127
AGGCCGTA	0.178
ACCGGCGA	0.284
ATTCTCGG	0.345
CAGGAACC	-0.147
ATCCCGGG	0.36
CTCGGAAA	0.289
GAACTTGC	0.0842
CGGAATTA	0.352

Sequence	PBM E-score
AACATCAA	0.156
AGGGCCCG	0.0448
AGTCCGAG	0.268
ATTCCTGG	-0.138
AGTGCACT	0.067
GTTCCACA	-0.0536
AATGTTCG	0.0469
ATGATCAC	-0.0394
ATAAAAAC	0.305
ATCACGGG	-0.164
ATACGACC	-0.182
GTTTGCCA	-0.0315
ATTCCATA	0.147
AACGGACA	0.202
CACTAGGC	-0.175
AGCCGGCT	0.36
CTCTCCGA	0.149
AATTTATG	0.307
CGAAACCG	0.253
GCAGGAAA	-0.0351
TAAATTTA	0.311
ACGCTTCC	0.0165
GCGGCTTA	0.025
ATATATCC	0.318
ACTGGGTC	-0.271
CGGATGAG	0.171

Sequence	PBM E-score
CAGCGGCG	0.0785
ATTCCGGA	0.436
CGTCCGGA	0.323
ACAACGGA	0.314
CAGCGTAC	-0.147
GAATCGGC	0.254
GATAACAC	0.0102
GGATATTA	0.132
AATAGCGG	0.0178
CCCGGCAA	0.335
ATCAAGCG	0.0135
ATACGGCC	0.153
CTGGGCGA	-0.206
ACAGAACT	0.116
AAAGCGTT	-0.0919
CGGAGATA	0.406
CGAACACC	0.0223
GGACTTTA	0.156
TCCGCGAA	0.234
CAACTAGC	0.0974

Source: the supplement of paper PMC3334620
